Measured values: PubChem BioAssay (NCI)
This is part of a sample that, as a whole, favours compounds with a hit. Of some 83,000 tested, about 20% had one in any assay.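 How to read the values: 0–100, growth inhibition (40 = 60% inhibited); 0, no net growth; -100 to 0, cell death (-40 = 40% of starting cells died; -100 = all dead).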 Unmarked numbers belong to inactive results. The source made the active and inactive calls. The calls were made as follows: active = growth percent below 10; inactive = the rest.

Tests used:
Assay in all cases: NCI-60 one-dose screen, 48 h (100 = growth as untreated, 0 = no growth, -100 = all killed)
Conditions in all cases: 10 µM unless noted
DU-145 prostate = tested on: DU-145 prostate
K-562 leukemia = tested on: K-562 leukemia
MALME-3M melanoma = tested on: MALME-3M melanoma
MDA-MB-231 breast = tested on: MDA-MB-231 breast
RXF 393 renal = tested on: RXF 393 renal
SF-268 CNS = tested on: SF-268 CNS
SF-295 CNS = tested on: SF-295 CNS
SF-539 CNS = tested on: SF-539 CNS
UACC-257 melanoma = tested on: UACC-257 melanoma
M14 melanoma = tested on: M14 melanoma
HCT-15 colon = tested on: HCT-15 colon
HT29 colon = tested on: HT29 colon
SNB-75 CNS = tested on: SNB-75 CNS
SNB-19 CNS = tested on: SNB-19 CNS
U251 CNS = tested on: U251 CNS
PC-3 prostate = tested on: PC-3 prostate
SK-MEL-5 melanoma = tested on: SK-MEL-5 melanoma
UACC-62 melanoma = tested on: UACC-62 melanoma
LOX IMVI melanoma = tested on: LOX IMVI melanoma
SK-MEL-28 melanoma = tested on: SK-MEL-28 melanoma

Row | SMILES | growth (DU-145 prostate) | growth (K-562 leukemia) | growth (MALME-3M melanoma) | growth (MDA-MB-231 breast) | growth (RXF 393 renal) | growth (SF-268 CNS) | growth (SF-295 CNS) | growth (SF-539 CNS) | growth (UACC-257 melanoma) | growth (M14 melanoma) | growth (HCT-15 colon) | growth (HT29 colon) | growth (SNB-75 CNS) | growth (SNB-19 CNS) | growth (U251 CNS) | growth (PC-3 prostate) | growth (SK-MEL-5 melanoma) | growth (UACC-62 melanoma) | growth (LOX IMVI melanoma) | growth (SK-MEL-28 melanoma)
1 | CCOC(=O)C1=C(C)NC(=O)NC1c1c(Cl)n(CCCl)c2ccccc12 (stereo not given) | 107% | 99.3% | 94.4% | 105% | 98.1% | 88% | 95.3% | 97.2% | 92.7% | 98.2% | 99.6% | 107% | 85.4% | 100% | 94.4% | 91.7% | 102% | 85.4% | 92.6% | 108%
2 | COC(=O)/C=C1/SC(=Nc2ccc(C(F)(F)F)cc2)N(CCc2c[nH]c3ccc(O)cc23)C1=O | 12.7% | 19.9% | -13.8% (active) | -13.9% (active) | -50.9% (active) | -5.68% (active) | 14.2% | -37.3% (active) | 9.58% (active) | 0.0712% (active) | 3.12% (active) | -49.9% (active) | -3.46% (active) | -2.49% (active) | -37.7% (active) | -33.8% (active) | -61.9% (active) | -53.6% (active) | -60% (active) | -29.5% (active)
3 | Cc1nc2sc(C(=O)Nc3ccc(Br)cc3)c(N)c2cc1C(O)c1ccccc1 (stereo not given) | 81.7% | 12.1% | 63.9% | 57.9% | 86.6% | 75.8% | 69.5% | 66.7% | 61.8% | 38.9% | 34.7% | 36.7% | 62.6% | 67.7% | 54% | 61.4% | 39.9% | 41.8% | 61.3% | 67.8%
4 | COc1ccc(F)cc1/C=C/C(=O)/C=C(/C=C/c1cc(F)ccc1OC)OB(F)F | 37.9% | 7.73% (active) | 5.69% (active) | 32.5% | 18% | 80.2% | 93.8% | 61.1% | 48.8% | 9.74% (active) | 9.21% (active) | 18% | 83.7% | 72.4% | 14% | 29% | 53.6% | 14.8% | 3.94% (active) | 48.1%
5 | O=c1[nH]c(-c2ccccc2)nc2sc3cc(O)ccc3c12 | 83.6% | 25.9% | 74.1% | 101% | 82.2% | 86.2% | 95.3% | 82.8% | 109% | 75.2% | 69.4% | 106% | 83.2% | 99.8% | 84.1% | 77.3% | 86.3% | 73.6% | 82.7% | 93.9%
6 | Cc1ccc2c(n1)C(=O)C(Br)=C(C1CCCC1)C2=O | 105% | 34.3% | 110% | 85.2% | 89.3% | 96.5% | 103% | 99.7% | 99.3% | 101% | 99.5% | 109% | 99.7% | 98.1% | 97.4% | 89.9% | 97.3% | 98.5% | 91.6% | 117%
7 | CC1(C)CC(=O)C2=C(C1)N(c1ccc(OC(F)(F)F)cc1)C(N)=C(C#N)C2c1ccc(Br)cc1F (stereo not given) | 96.5% | 75.5% | 46.8% | 61.2% | 42.9% | 36.6% | 42.2% | 75% | 80.9% | 79.1% | 71.4% | 79.7% | 54.1% | 34.4% | 56.2% | 51.9% | 92.9% | 78.5% | 54.5% | 90.8%
8 | COc1ccc(C2=C(Br)C(=O)c3nc(C)ccc3C2=O)cc1 | 105% | 36.7% | 91.7% | 73.2% | 95.2% | 94.6% | 105% | 94.8% | 64.2% | 92.8% | 93.1% | 110% | 93.8% | 94.9% | 94% | 80% | 91.6% | 88.5% | 95.4% | 107%
9 | COC(=O)C1Cc2ccccc2CN1C(=O)c1ccc2c(c1)Cc1ccccc1-2 (stereo not given) | 59.8% [50 µM] | 21.2% [50 µM] | 17.7% [50 µM] | 42.3% [50 µM] | 51.2% [50 µM] | 49.3% [50 µM] | 30.2% [50 µM] | 70.1% [50 µM] | 29% [50 µM] | 30.9% [50 µM] | 22.4% [50 µM] | 23.1% [50 µM] | 60.8% [50 µM] | 43.7% [50 µM] | 32.3% [50 µM] | 21.2% [50 µM] | -39.9% [50 µM] (active) | 33.3% [50 µM] | 35.8% [50 µM] | 47.8% [50 µM]
10 | OCCn1cc(-c2nc(-c3c[nH]c4ncccc34)cs2)c2ccccc21 | 93.5% | 54.2% | 115% | 66.4% | 82.4% | 84.1% | 81.1% | 88.5% | 93.1% | 97.7% | 55.9% | 95% | 55.2% | 88.1% | 78.9% | 61.8% | 77.5% | 69.9% | 77.7% | 104%
11 | Nc1ncnc2c1C(c1ccc(Br)cc1)c1sc3c(F)cccc3c1O2 (stereo not given) | 102% | 99.1% | 127% | 79.7% | 104% | 98.9% | 102% | 102% | 114% | 103% | 97.1% | 100% | 83.7% | 110% | 98% | 87.4% | 96.2% | 80.1% | 82.9% | 119%
12 | O=C(CSC(=S)n1cnnc1)NC(=O)c1ccccc1 | 105% | 89.8% | 98.4% | 112% | 120% | 98.6% | 106% | 100% | 113% | 98.1% | 107% | 104% | 95% | 109% | 116% | 102% | 109% | 110% | 97% | 113%
13 | Cn1cc(-c2csc(-c3c[nH]c4ccccc34)n2)c2cnccc21 | 20.9% | -28.1% (active) | -79% (active) | -37.4% (active) | -84% (active) | 54.6% | -69.7% (active) | -88.4% (active) | 90.9% | -80.2% (active) | -59.7% (active) | -1.85% (active) | 80.6% | 48.8% | -25.2% (active) | 48.4% | 51.9% | -52.7% (active) | -84.9% (active) | -51.5% (active)
14 | CCOC(=O)C#Cc1c(C(=O)OCC)nnn1Cc1ccc([N+](=O)[O-])cc1 | 10.4% | 4.56% (active) | 53.8% | 83.1% | -58.4% (active) | 87.4% | 99.8% | 47.3% | 42% | 43.8% | -20% (active) | 7.68% (active) | 65.3% | 87.9% | 96.5% | 72.7% | 93.2% | 76% | -0.0172% (active) | 87%
15 | CC(C)(C)CC(C)(C)NC(=O)Nc1ncccc1OCc1ccccc1 | 97.1% | 89.3% | 91.8% | 96.9% | 116% | 93.1% | 88.3% | 102% | 85.8% | 103% | 86.2% | 80.9% | 91.5% | 95.9% | 96.4% | 82.4% | 92.8% | 81.4% | 90.7% | 103%
